Shown are actives, neighbours in structure and some others; about 11% of the full set was active somewhere.
HTT cytoprotect: cytoprotection in Huntington HTT-Q103 PC12 cell model; AID 1471; PC12 HTT-Q103 induced, cytoprotection, ATP luminescence, 40 h; Potency, µM (highest dose often 56.4 µM), inactives show cytoprotection (ATP increase), actives largely listed as activators; 0.14% of 230,000 active; further: potency means the concentration at half of the fitted maximal effect; % of control where 0% means no effect; nearly all actives have a fitted effect of over 45% in size
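PC12 cells stably carrying ecdysone-inducible Htt exon 1 (Q103)–GFP were induced with 100 nM tebufenozide (final) alongside library compounds in a dose series. Cytoprotection was scored as retained ATP by ATPlite luminescence.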
GoLoco inh red: RGS12 GoLoco-Gai1 interaction inhibition; AID 880; P63096; Potency, µM (highest dose often 61.6 µM), without a hit: at the highest dose activity, negative = inhibition, actives largely listed as inhibitors; 0.44% of 230,000 active; Gai1:RGS12 GoLoco peptide FP, rhodamine, 10 min; active means well fitted inhibition curve with a large enough effect, not every such curve was filed as active; inactive means no such curve, though single readings can be large or run the other way; further: potency means the concentration at half of the fitted maximal effect; on the % scale 0 is the no-effect control and ±100 the full control effect; nearly all actives have a fitted effect of over 30% in size
Target sequence (P63096 whole entry, looked up): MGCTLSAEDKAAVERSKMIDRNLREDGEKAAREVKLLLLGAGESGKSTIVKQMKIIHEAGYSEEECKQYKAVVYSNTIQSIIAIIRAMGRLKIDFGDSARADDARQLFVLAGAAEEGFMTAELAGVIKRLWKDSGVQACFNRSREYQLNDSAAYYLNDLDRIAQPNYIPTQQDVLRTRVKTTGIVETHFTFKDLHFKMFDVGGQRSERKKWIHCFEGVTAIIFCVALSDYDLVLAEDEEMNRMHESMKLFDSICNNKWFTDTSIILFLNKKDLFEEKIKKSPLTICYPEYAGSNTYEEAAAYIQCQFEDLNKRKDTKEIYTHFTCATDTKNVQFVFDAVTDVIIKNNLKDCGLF
PNC inhibitor: blocks assembly of the perinucleolar compartment; PC3M PTB-GFP, PNC prevalence imaging, 16 h; active compounds read low; activity change (PNC), negative = inhibition, % at 10 µM; 3.1% of 140,000 active; AID 2417;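 active means readout at or below -70, meaning at least 70% loss of cells showing the perinucleolar compartment, a nuclear body marking cancer cells; inconclusive means readout between -30 and a set limit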;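 further: plate controls were DMSO wells for no effect and camptothecin positive control wells for full effect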
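PC3M cells stably expressing PTB-GFP, 750–1000 cells/well, treated 16 h at 37 °C with compound (23 nl of library stock), in duplicate. After paraformaldehyde fixation and Hoechst stain, imaged at 20x; PNC prevalence scored by image analysis.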
HTT aggregate: mutant huntingtin aggregation inhibition | PC12 HttQ103-GFP aggregates, Acumen cytometry, 40 h | Potency, µM (doses to about 46.1 µM), without a hit: top-dose activity change, negative = inhibition, hits mostly inhibitors | 1.1% of 220,000 active | AID 1688; further: potency means the concentration at half of the fitted maximal effect; on the % scale 0 is the no-effect control and ±100 the full control effect; nearly all actives have a fitted effect of over 60% in size
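Compounds (qHTS titration) were added to PC12 cells expressing an ecdysone-driven HTT exon 1 Q103–GFP fusion after induction with 100 nM tebufenozide. Aggregate formation was measured as GFP objects in cell lysates.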
HPGD inh: blocks human HPGD enzyme activity; 4.3% of 150,000 active; Potency, µM, inactives show top-dose activity change, negative = inhibition, actives largely listed as inhibitors; AID 894; P15428; purified HPGD, NADH fluorescence kinetic, PGE2 substrate; active means well fitted inhibition curve with a large enough effect, not every such curve was filed as active; inconclusive means small, poorly fitted or top-dose-only effect, or another doubt; inactive means no such curve, though single readings can be large or run the other way; further: potency means the concentration at half of the fitted maximal effect; on the % scale 0 is the no-effect control and ±100 the full control effect
Target sequence (P15428 whole entry, looked up): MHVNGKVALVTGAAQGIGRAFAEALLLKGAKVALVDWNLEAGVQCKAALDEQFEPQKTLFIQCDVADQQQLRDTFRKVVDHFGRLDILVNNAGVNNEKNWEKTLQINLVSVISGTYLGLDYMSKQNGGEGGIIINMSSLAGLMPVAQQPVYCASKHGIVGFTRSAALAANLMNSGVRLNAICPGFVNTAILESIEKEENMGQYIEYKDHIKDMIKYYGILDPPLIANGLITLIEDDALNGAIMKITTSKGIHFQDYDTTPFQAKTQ
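NADH formation kinetics: reaction with 30 uM PGE2 and 1 mM NAD+ (final), 20 nM enzyme, Tris-HCl pH 8 with Tween 20, after 15 min compound preincubation at room temperature. Fluorescence change, last versus first of five reads.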
ALDH1A1 inh: inhibitors of human aldehyde dehydrogenase 1A1. Purified ALDH1A1, NADH fluorescence, propionaldehyde substrate. Potency, µM (series often up to 75.3 µM), inactives show at the top dose activity, negative = inhibition, most hits filed as inhibitors. 7.3% of 220,000 active; active means well fitted inhibition curve with a large enough effect, not every such curve was filed as active; inconclusive means small, poorly fitted or top-dose-only effect, or another doubt; inactive means no such curve, though single readings can be large or run the other way;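 further: potency means the concentration at half of the fitted maximal effect; plate controls were no enzyme wells and a reference inhibitor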
Numbers without * were called inactive; u = inconclusive; x = no result shown; ! = not confirmed by another sample; [ ] = another dose, or the depositor's remark. Unless noted, the call rests on the fitted dose curve; in most records, active means well fitted curve in the direction sought with a large enough effect; inconclusive means small, poorly fitted or top-dose-only effect, or another doubt; inactive means no such curve, though single readings can be large; an effect the other way counts as inactive or inconclusive.

SMILES | HTT cytoprotect | GoLoco inh red | PNC inhibitor | HTT aggregate | HPGD inh | ALDH1A1 inh
CC1CC(C)CN(Cc2nc3c(c(=O)n(C)c(=O)n3C)n2CCN2CCOCC2)C1 (centres undefined) | -10.7% | -6.2% | 31.9 | 7.1%[9.22 µM] | -0.5% | 7.94µM*
COC(=O)/C(=C/c1ccco1)NC(=O)c1ccccc1 | 26.1%[0.074 µM] | 4.6% | 23.6 | 4.5% | -8.8% | -3.0%
CCn1c(SCC(=O)NCC2CCCO2)nnc1-c1c[nH]c2ccccc12 (centres undefined) | 5.5%[0.074 µM] | 3.0% | 11.9 | 10.7% | 31.6µM* | -19.3%
CC(C)(C)c1ccc(-c2nnc3sc(-c4ccncc4)nn23)cc1 | 5.0%[1.9 µM] | -3.5% | 13.7 | 4.2% | u | 12.6µM*
CC(C)(C)C1=CC(=O)C(=O)C(C(C)(C)C)=C1 | x | 2.2% | -5.0 | -2.4% | 3.98µM* | 2.82µM*
CN1CCN(C(=O)c2ccc(COc3ccc(Cl)cc3Cl)cc2)CC1 | -2.0%[10 µM] | 0.2% | u | -22.9% | 2.82µM* | 11.8%
CCc1ccc(CNc2ccc(O)cc2)cc1 | -6.2% | 14.1µM* | -6.8 | -2.5% | 22.4µM* | 7.94µM*
O=C1c2ccccc2CN1CCSC(=S)N1CCSCC1 | -45.0% | 4.7% | x | 0.6% | x | 10µM*
Fc1ccc(Nc2nc(N/N=C/c3ccco3)nc(N3CCCCC3)n2)cc1 | -124.6% | 12.6% | x | u | x | u
O=C(NCCO)C(=O)NCC1OCCCN1S(=O)(=O)c1cccs1 (centres undefined) | -13.2%[10 µM] | -9.6% | -80.2* | 3.2% | -4.3% | 17.8µM*
C/C(=N\NC(=S)NC1CCCCC1)c1ccccc1 | 26.8%[10 µM] | -4.8% | -100.0* | -7.4% | -9.6% | 0.1%
CC(C)c1nc2ccccc2n1CC(O)COC1CCCCC1 (centres undefined) | -23.2% | 2.1% | x | -18.2% | x | 28.2µM*
O=C(Nc1ccccc1)N1CC2(CCN(C(=O)c3cnccn3)CC2)C1 | -29.9% | 3.4% | x | x | -7.6% | 13.2%
CN(C)C(=O)N1CCCC(C(=O)NCc2ccccc2)C1 (centres undefined) | 8.3%[10 µM] | 14.0% | -90.9* | -4.9% | -6.2% | 7.1%
O=C(Cn1nc(C(F)F)cc1C(F)F)NNC(=S)Nc1ccc(F)cc1 | -18.1% | -4.8% | -26.6 | 18.1% | -17.4% | 0.0%
O=c1cc(-c2ccc([N+](=O)[O-])cc2)nc2cc(-c3ccc(F)cc3)[nH]n12 | -4.5%[10 µM] | 5.0% | u | -8.7% | -23.2% | 7.94µM*
COc1ccc(OC(=O)CN2C(=O)C3C4CCC(C4)C3C2=O)cc1 (centres undefined) | -5.0%[10 µM] | -6.1% | u | -11.1% | 0.4% | -8.7%
Cn1cc(SCC(=O)NCC2CCCO2)c2ccccc21 (centres undefined) | -3.0% | 5.2% | -6.1 | -12.7% | 28.2µM* | 1.7%
O=C1C2CCCN2C(c2ccc(F)cc2)N1c1ccc(Cl)cc1 (centres undefined) | -33.6% | 22.9% | -98.4* | 2.1% | -3.0% | -14.0%
CC(=O)NCCc1nc2ccccc2n1Cc1cccc(C)c1 | -1.6%[10 µM] | 0.4% | x | -6.2%[9.22 µM] | x | x
CC(Sc1ccsc1[N+](=O)[O-])C(=O)NCc1ccco1 (centres undefined) | 26.8% | 14.9% | x | -2.3% | x | u
O=[N+]([O-])c1cc(/C=N/n2c(-c3ccncc3)n[nH]c2=S)ccc1Cl | -10.2%[10 µM] | 6.4% | x | -1.1%[9.22 µM] | x | u
CC1CCCC(NC(=O)COC(=O)COc2ccc(Cl)cc2)C1C (centres undefined) | 2.7% | -4.6% | u | 31.2%[9.22 µM] | -10.8% | 1µM*
CSc1c(SCc2ccccc2)cnn(-c2ccccc2)c1=O | -3.6%[10 µM] | 13.0% | u | -11.2% | -10.3% | u
O=C(CSc1nnc(-c2cnccn2)n1Cc1ccco1)c1ccccc1 | -4.4% | 5.1% | 7.0 | 4.2% | 15.8µM* | -1.9%
SMILES | HTT cytoprotect | GoLoco inh red | PNC inhibitor | HTT aggregate | HPGD inh | ALDH1A1 inh
CCN1CCN(C(=S)c2ccc(O)cc2)CC1 | 13.0%[10 µM] | -6.3% | x | 10.7%[9.22 µM] | x | u
O=C(C(=O)N1CCOCC1)c1cn(CC(=O)N2CCc3ccccc3C2)c2ccccc12 | x | -7.0% | x | -5.7% | x | 20µM*
Cc1cccc(C(=O)NNC(=O)c2ccc(Br)cc2)c1 | -7.2%[10 µM] | 21.3% | x | -21.8%[9.22 µM] | x | 9.0%
COc1cccc(/C(C#N)=C/c2c(-c3ccc(Cl)cc3)nc3c(C)cccn23)c1 | -12.0%[10 µM] | -2.7% | -99.4* | -13.4% | -9.5% | -1.3%
Cc1ccc(NC(=O)C2CCN(c3cnccn3)CC2)cc1C | x | 15.1% | x | x | x | -6.9%
COC(=O)N1c2ccccc2C23[C@@H]4CN5CCC[C@]6(CCC12C(O)(C6)C4=O)[C@H]53 | u | 1.6% | x | x | -1.8% | 4.0%
CCOC(=O)C1C(=O)C=C(c2cccc(NS(C)(=O)=O)c2)CC1c1ccco1 (centres undefined) | -28.4%[10 µM] | -0.4% | -26.8 | -6.7% | -22.2% | 20µM*
O=C(COC(=O)c1ccccn1)Nc1ccccc1Cl | -23.0%[0.074 µM] | -16.3% | 0.0 | -7.7% | -2.1% | 22.4µM*
COCCOC(=O)c1c(NC(=O)CNCc2ccco2)sc(C(N)=O)c1C | -18.5% | 54.1% | x | 4.9% | x | 10µM*
CCN(c1ccccc1)S(=O)(=O)c1ccc(NC(=S)NC(=O)c2cccs2)cc1 | -54.2% | 14.2% | 3.7 | u | -20.6% | 6.31µM*
Cc1cc2ccccc2n1CCNC(=O)c1ccccc1 | -16.1% | 1.1% | 67.7 | -2.2% | -20.4% | u
Nc1ccc(N=Nc2c(S(=O)(=O)O)cc3ccccc3c2S(=O)(=O)O)cc1 | -1.7%[10 µM] | 3.1%[14.2 µM] | x | x | -8.4% | 10.7%[13.5 µM]
O=[N+]([O-])c1ccc2nc(-c3ccccc3)oc2c1 | -57.9% | -3.6% | x | -7.9% | x | u
C(=N\Nc1ncnc2sc3c(c12)CCC3)/c1cccs1 | -76.7% | -0.1% | 104.7 | u | -21.2% | 8.0%
CC(C)c1ccccc1S(=O)(=O)c1cc(N)c2ncccc2c1[N+](=O)[O-] | 7.94µM* | -1.4% | x | x | -16.7% | -7.0%
OCCNc1c2ccccc2nc2c(F)c(F)c(F)c(F)c12 | 1.4%[10 µM] | 0.3% | 20.6 | u | -12.7% | 2.7%
COc1cc([C@H]2c3cc4c(cc3[C@@H](O[C@H]3O[C@H]5CO[C@@H](C)O[C@H]5[C@@H](O)[C@@H]3O)[C@@H]3COC(=O)[C@H]23)OCO4)cc(OC)c1O | -124.4%[17.1 µM] | -0.4%[21.6 µM] | x | -7.7% | 2.6% | 1.6%[20.9 µM]
Cc1ccc(CSCC(=O)N2CCOCC2)cc1 | 14.8%[10 µM] | -2.8% | -13.4 | 4.1% | -13.8% | 25.1µM*
COC(=O)CCN1CCN(S(=O)(=O)c2ccccc2Br)CC1 | x | -10.1% | x | 21.8% | x | u

Screens deposited in PubChem by National Center for Advancing Translational Sciences (NCATS).
